{"source": "PubChem BioAssay (Tox21)", "note": "Results filed as inconclusive are left out. Entries that show only a call come without a potency. Values without a mark were called inactive. Calls of active or inactive are those of the source. Calls come from the whole dose curve."}
{"target": "Progesterone receptor (Homo sapiens) (UniProt P06401)", "sequence (P06401 whole entry, looked up)": "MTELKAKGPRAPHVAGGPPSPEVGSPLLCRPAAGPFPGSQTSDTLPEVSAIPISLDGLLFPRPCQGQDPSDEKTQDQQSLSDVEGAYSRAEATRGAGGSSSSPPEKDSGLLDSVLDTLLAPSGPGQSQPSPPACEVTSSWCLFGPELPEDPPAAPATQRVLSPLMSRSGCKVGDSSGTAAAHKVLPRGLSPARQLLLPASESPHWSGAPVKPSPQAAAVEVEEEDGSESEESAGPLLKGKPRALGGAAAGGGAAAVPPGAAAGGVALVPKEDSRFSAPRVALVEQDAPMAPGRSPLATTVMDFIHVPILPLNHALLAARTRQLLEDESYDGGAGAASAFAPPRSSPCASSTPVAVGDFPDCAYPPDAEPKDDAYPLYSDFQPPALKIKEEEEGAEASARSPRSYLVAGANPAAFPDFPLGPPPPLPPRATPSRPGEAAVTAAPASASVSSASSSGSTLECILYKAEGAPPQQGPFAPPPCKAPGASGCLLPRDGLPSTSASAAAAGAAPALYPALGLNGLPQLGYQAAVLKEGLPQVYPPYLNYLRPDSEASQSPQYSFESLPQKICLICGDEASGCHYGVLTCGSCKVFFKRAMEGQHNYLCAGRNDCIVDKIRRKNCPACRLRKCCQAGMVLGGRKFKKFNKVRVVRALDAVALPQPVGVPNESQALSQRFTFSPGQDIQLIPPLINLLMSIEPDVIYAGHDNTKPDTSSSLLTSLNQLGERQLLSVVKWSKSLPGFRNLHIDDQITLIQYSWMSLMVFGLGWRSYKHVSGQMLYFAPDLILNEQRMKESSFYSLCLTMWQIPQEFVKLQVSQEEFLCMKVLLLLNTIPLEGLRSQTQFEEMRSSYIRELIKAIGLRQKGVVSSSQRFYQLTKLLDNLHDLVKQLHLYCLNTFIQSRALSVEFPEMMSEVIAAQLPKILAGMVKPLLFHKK", "assay": "qHTS assay to identify small molecule agonists of the progesterone receptor (PR) signaling pathway (AID 1346784); note: nearly all actives have a fitted effect of over 30% in size", "settings": "PR-UAS-bla HEK293T, beta-lactamase FRET ratio, 16 h; series mostly up to 92.4 µM; activation: at the top concentration", "excerpt": "U.S. Tox21 Program National Center for Advancing Translational Sciences [NCATS] NIH Chemical Genomics Center [NCGC] U.S. Environmental Protection Agency [EPA] National Institutes of Environmental Health Sciences [NIEHS] National Toxicology Program [NTP] U.S. Food and Drug Administration [FDA] […] Endocrine disrupting chemicals (EDCs) and their interactions with steroid hormone receptors like PR causes disruption of normal endocrine function. To identify the compounds that activate PR signaling, a PR-UAS-bla GripTite cell line i.e. PR-UAS-bla HEK 293T (Invitrogen, Carlsbad, CA, USA) containing a beta-lactamase reporter gene under the control of an Upstream Activator Sequence (UAS) was used to screen Tox21 10K compound library.\nTox21 Assay Protocol Summary: PR-UAS-bla HEK 293T cells were dispensed at 3,000 cells/5 uL of assay medium containing 2% charcoal stripped FBS per well into black wall/clear-bottom 1536-well plates using a Multidrop Combi (ThermoFisher Scientific, Waltham, MA) dispenser. After the assay plates were incubated at a 37C and 5% CO2 for 6hr, 23 nL of compounds dissolved in DMSO, positive controls or DMSO only was transferred to the assay plate by a Pintool station (Kalypsys, San Diego, CA). The plates were incubated at 37C and 5% CO2 for 16hr. Then 1 uL of LiveBLAzer B/G FRET substrate was added using a BioRAPTR FRD (Flying Reagent Dispenser, Aurora Discovery, San Diego, CA). After the plates were incubated at room temperature for 2 hours, fluorescence intensity was measured by an Envision plate reader (PerkinElmer, Shelton, CT).", "units": {"activation": "%"}}
{"smiles": "Oc1ccc(Cc2ccccc2O)cc1", "Potency": "inactive"}
{"smiles": "C[n+]1ccn(CCO)c1", "Potency": "inactive"}
{"smiles": "CC(C)c1ccc(C(C)C)cc1", "Potency": "inactive"}
{"smiles": "COC(=O)/C=C\\C(=O)OC", "Potency": "inactive"}
{"smiles": "CC(=O)OC(C)(C)C1CC=C(C)CC1", "note": "(stereo not given)", "Potency": "inactive"}
{"smiles": "Brc1ccc(Oc2ccc(Br)cc2)cc1", "Potency": "inactive"}
{"smiles": "C[Si](C)(C)N[Si](C)(C)C", "Potency": "inactive"}
{"smiles": "NC(=O)NC(N)=O", "Potency": "inactive"}
{"smiles": "CCCCCCCCCCCC(=O)N(C)CC(=O)O", "Potency": "inactive"}
{"smiles": "CC(=O)C(C)C", "Potency": "inactive"}
{"smiles": "C1CCCNCC1", "Potency": "inactive"}
{"smiles": "O=Cc1ccc(CO)o1", "activation": -0.242}
{"smiles": "CC/C(C)=N/O", "Potency": "inactive"}
{"smiles": "C=C(CC(=O)O)C(=O)O", "Potency": "inactive"}
{"smiles": "COc1ccc(N)c(OC)c1", "Potency": "inactive"}
{"smiles": "CCCCCCCCC(=O)O", "Potency": "inactive"}
{"smiles": "O=C1O[C@H]([C@H](O)CO)C(O)=C1O", "Potency": "inactive"}
{"smiles": "CC(=O)CC(=O)N(C)C", "Potency": "inactive"}
{"smiles": "O=c1n(CCCN2CCN(c3cccc(Cl)c3)CC2)nc2ccccn12", "Potency": "inactive"}
{"smiles": "CCOC(=O)CC(=O)OCC", "Potency": "inactive"}
{"smiles": "Cc1ccc([N+](=O)[O-])cc1N", "Potency": "inactive"}
{"smiles": "CC/C=C(\\C(=O)N[C@@H]1C(=O)N2C(C(=O)OCOC(=O)C(C)(C)C)=C(COC(N)=O)CS[C@H]12)c1csc(N)n1", "Potency": "inactive"}
{"smiles": "CC(=O)OC/C=C(\\C)CCC=C(C)C", "Potency": "inactive"}
{"smiles": "Cc1ccc(C(C)C)cc1", "Potency": "inactive"}
{"smiles": "CC(O)CNCC(C)O", "note": "(stereo not given)", "Potency": "inactive"}
{"smiles": "CCCCCNCCCCC", "Potency": "inactive"}
{"smiles": "CCCCCCCCCCCCCC(=O)O", "Potency": "inactive"}
{"smiles": "Nc1cccc(C(F)(F)F)c1", "Potency": "inactive"}
{"smiles": "C=C(C)CC(C)(C)C", "Potency": "inactive"}
{"smiles": "COc1ccc([C@@H]2CC(=O)c3c(O)cc(O[C@@H]4O[C@H](CO[C@@H]5O[C@@H](C)[C@H](O)[C@@H](O)[C@H]5O)[C@@H](O)[C@H](O)[C@H]4O)cc3O2)cc1OC", "Potency": "inactive"}
{"smiles": "CCCOCC(C)O", "note": "(stereo not given)", "Potency": "inactive"}
{"smiles": "CCCCC(CC)COC(=O)c1ccc(C(=O)OCC(CC)CCCC)cc1", "note": "(stereo not given)", "Potency": "inactive"}
{"smiles": "O=C1OC(=O)c2c(Cl)c(Cl)c(Cl)c(Cl)c21", "Potency": "inactive"}
{"smiles": "CC[N+](CC)(CC(=O)Nc1c(C)cccc1C)Cc1ccccc1", "Potency": "inactive"}
{"smiles": "CN=C(NC#N)NCCSCc1nc[nH]c1C", "activation": -1.27}
{"smiles": "CC(C=O)Cc1ccc(C(C)(C)C)cc1", "note": "(stereo not given)", "Potency": "inactive"}
{"smiles": "OCC(CO)(CO)CO", "Potency": "inactive"}
{"smiles": "C=C1C[C@]23C[C@@]1(O)CC[C@H]2[C@@]12C=C[C@H](O)[C@@](C)(C(=O)O1)[C@H]2[C@@H]3C(=O)O", "Potency": "inactive"}
{"smiles": "CCCCCC(C)=O", "Potency": "inactive"}
{"smiles": "Cc1ncc(CO)c(CO)c1O", "Potency": "inactive"}
